Measured values taken from the supplement of paper PMC10849652.
The full data set covers some 8,800 targets. This sample favours those with a hit. About 0.5% of all pairs of compound and target were hits. Unmarked numbers belong to inactive results.

Tests used:
Assay in all cases: log2 fold change, soluble protein after heating vs DMSO (PISA); higher = thermal stabilisation; K562 lysate, 10 uM; active = over 0.2 and 3.5 SD of the protein, either way, in both replicates (recomputed)
[1] = compound: C#Cc1cccc(Nc2ncnc3cc(OCCOC)c(OCCOC)cc23)c1 [erlotinib]
Summary of the method: (§1)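 Quantification was by TMTpro 16plex LC-MS/MS with equalised channel sums, applied to the supernatant after 21,000xg for 90 min. Samples were crude K562 extract at 1 mg/mL protein in PBS pH 7.4 with 1 mM MgCl2, treated with 10 μM compound for 30 min, heated for 3 min across 48°C-58°C, pooled and brought to 0.5% NP-40 at 4°C. Values are log-two fold changes in thermal stability relative to solvent controls, from duplicates.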

[2] = compound: C/C(=N\NC(=O)C1=CC(=CC=C1)S(=O)(=O)N2CCOCC2)/C3=C(C=CC(=C3)Cl)O
Summary of the method: as §1

[3] = compound: C1=CC(=CC=C1C2=NC3=C(N2)C=C(C=C3)C(=O)N)OC4=CC=C(C=C4)Cl
Summary of the method: as §1

[4] = compound: C1=CC2=C(C=CC(=C2)/C=C\3/C(=O)NC(=NCC4=CC=CS4)S3)N=C1
Summary of the method: as §1

[5] = compound: C1=CC2=NC=CN=C2C=C1/C=C/3\C(=O)NC(=O)S3
Summary of the method: as §1

[6] = compound: C1=CC=C(C=C1)C2=NC(=C(N2)C3=CC=NC=C3)C4=CC(=C(C=C4)Cl)O
Summary of the method: as §1

[7] = compound: C1=CC=C2C(=C1)C3=NNC4=CC=CC(=C43)C2=O
Summary of the method: as §1

[8] = compound: C1CCN(C1)C(=O)NC2=CC=CC(=C2)NC3=NC=C(C(=N3)NCCC4=CN=CN4)Br
Summary of the method: as §1

[9] = compound: C1CN(CCC1(CC2=CC=C(C=C2)Cl)N)C3=NC=NC4=C3C=CN4
Summary of the method: as §1

[10] = compound: C1COCCN1CCN2C3=CC=CC=C3N=C2NC(=O)C4=CC(=CC=C4)[N+](=O)[O-] [IRAK-1-4 Inhibitor I]
Summary of the method: as §1

Chain of UniProt P13861 (P13861 whole entry, looked up): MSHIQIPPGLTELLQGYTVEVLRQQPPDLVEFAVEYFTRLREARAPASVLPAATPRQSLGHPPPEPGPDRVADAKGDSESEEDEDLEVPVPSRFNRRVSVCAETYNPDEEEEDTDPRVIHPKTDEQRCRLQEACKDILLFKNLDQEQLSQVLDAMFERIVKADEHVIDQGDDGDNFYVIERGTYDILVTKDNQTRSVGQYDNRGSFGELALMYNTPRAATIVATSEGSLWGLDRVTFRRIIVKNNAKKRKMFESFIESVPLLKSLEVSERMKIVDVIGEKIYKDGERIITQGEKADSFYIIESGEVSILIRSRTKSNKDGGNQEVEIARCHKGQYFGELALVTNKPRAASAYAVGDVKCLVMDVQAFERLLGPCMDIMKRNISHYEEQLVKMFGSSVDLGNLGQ
Chain of UniProt O15031 (O15031 whole entry, looked up): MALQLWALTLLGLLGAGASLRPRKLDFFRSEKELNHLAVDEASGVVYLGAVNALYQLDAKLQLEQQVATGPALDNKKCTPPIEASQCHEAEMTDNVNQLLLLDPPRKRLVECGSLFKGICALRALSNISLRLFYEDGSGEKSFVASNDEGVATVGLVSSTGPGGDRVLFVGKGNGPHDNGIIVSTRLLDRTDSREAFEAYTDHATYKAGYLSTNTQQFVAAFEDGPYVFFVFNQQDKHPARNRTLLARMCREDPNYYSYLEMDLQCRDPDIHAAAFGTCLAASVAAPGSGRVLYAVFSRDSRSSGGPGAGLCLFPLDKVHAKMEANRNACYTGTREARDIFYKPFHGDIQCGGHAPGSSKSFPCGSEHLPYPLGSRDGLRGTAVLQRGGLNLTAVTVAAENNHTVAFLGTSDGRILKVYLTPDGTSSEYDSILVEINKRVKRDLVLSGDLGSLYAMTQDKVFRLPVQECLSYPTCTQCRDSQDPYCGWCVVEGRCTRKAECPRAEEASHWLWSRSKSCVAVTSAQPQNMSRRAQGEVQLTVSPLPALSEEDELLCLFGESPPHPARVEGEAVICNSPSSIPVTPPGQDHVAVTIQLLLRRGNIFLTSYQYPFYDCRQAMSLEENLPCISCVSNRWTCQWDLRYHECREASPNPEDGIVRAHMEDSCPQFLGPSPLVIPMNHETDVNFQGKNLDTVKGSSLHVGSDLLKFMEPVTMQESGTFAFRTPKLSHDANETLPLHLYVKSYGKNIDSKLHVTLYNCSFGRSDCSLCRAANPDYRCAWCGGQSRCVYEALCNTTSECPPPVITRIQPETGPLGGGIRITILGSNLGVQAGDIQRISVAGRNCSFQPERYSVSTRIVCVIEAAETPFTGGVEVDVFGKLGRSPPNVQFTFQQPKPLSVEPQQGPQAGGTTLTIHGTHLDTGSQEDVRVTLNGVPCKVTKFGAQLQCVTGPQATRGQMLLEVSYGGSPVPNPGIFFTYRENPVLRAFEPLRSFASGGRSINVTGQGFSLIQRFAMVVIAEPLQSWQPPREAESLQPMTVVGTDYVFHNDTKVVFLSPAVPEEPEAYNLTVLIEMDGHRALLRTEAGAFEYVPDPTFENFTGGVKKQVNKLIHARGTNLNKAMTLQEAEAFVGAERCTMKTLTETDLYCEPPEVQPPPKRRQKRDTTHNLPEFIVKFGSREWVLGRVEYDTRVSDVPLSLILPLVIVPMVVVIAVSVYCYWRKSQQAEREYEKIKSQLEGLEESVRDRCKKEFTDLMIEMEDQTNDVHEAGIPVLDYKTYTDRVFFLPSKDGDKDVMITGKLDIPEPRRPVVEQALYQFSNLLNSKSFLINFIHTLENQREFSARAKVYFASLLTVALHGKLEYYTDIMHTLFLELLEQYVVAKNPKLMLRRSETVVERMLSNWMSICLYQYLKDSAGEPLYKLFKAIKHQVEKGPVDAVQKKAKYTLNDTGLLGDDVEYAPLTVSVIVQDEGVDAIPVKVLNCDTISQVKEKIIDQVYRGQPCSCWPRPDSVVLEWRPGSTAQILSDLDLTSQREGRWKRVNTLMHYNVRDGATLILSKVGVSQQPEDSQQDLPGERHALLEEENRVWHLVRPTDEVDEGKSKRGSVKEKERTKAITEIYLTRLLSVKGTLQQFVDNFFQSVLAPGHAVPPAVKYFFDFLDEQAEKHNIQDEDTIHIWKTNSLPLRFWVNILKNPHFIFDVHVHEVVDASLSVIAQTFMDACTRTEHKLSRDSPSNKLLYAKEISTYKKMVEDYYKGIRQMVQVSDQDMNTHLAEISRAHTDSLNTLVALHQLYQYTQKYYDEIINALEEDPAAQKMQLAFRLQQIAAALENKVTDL
Chain of UniProt Q9NVM4 (Q9NVM4 whole entry, looked up): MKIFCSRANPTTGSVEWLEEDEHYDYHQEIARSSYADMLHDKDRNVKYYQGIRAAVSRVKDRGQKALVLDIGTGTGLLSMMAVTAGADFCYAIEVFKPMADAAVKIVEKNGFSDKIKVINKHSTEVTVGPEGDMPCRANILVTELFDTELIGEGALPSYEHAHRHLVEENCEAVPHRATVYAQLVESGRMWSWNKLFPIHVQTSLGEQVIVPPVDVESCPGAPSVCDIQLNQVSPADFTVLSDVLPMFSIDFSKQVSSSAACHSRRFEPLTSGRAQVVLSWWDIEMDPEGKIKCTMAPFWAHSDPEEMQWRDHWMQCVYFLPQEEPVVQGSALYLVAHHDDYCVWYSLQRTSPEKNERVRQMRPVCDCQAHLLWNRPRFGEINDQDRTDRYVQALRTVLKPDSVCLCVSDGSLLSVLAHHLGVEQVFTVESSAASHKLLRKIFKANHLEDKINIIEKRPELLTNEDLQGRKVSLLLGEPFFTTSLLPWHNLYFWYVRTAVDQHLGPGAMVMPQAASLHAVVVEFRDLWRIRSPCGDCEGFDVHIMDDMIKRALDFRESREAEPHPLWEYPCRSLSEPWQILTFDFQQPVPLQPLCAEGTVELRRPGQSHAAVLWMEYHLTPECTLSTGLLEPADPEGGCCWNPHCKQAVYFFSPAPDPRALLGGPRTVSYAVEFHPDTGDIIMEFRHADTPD
Chain of UniProt Q10713 (Q10713 whole entry, looked up): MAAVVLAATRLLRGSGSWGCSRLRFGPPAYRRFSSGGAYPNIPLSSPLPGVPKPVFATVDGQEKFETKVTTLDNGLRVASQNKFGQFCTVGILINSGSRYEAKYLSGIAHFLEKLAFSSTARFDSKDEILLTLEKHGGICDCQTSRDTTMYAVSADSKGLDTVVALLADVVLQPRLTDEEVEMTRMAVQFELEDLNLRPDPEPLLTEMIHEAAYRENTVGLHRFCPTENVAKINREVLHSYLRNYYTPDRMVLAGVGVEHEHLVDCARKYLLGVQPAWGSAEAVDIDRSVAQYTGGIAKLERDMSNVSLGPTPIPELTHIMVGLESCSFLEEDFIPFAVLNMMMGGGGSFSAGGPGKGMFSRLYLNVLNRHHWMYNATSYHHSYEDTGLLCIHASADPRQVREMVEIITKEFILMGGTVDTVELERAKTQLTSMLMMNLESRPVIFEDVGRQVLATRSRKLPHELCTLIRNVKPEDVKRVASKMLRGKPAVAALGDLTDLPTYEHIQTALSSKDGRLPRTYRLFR
Chain of UniProt P15735 (P15735 whole entry, looked up): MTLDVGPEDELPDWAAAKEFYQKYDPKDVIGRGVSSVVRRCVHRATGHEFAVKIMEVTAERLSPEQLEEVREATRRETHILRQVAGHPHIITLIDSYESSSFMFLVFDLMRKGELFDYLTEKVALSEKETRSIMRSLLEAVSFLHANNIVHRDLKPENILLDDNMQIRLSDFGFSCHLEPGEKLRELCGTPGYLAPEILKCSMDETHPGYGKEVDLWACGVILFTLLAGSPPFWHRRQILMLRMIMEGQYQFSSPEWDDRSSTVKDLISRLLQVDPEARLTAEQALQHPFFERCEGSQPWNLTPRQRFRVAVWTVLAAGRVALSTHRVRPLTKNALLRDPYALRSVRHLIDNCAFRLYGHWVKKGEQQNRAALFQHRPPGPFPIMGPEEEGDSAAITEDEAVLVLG
Chain of UniProt Q9Y570 (Q9Y570 whole entry, looked up): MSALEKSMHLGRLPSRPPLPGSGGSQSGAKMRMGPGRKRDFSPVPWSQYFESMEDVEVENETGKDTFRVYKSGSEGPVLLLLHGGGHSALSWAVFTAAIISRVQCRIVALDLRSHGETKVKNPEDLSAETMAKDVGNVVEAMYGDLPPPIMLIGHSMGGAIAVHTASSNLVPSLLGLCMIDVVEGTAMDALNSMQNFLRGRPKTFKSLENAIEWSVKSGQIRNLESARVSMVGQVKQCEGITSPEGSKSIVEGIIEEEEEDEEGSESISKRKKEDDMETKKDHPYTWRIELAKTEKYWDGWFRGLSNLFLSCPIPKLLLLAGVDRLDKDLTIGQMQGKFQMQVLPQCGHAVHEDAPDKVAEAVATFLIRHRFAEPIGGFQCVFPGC
Chain of UniProt Q6P996 (Q6P996 whole entry, looked up): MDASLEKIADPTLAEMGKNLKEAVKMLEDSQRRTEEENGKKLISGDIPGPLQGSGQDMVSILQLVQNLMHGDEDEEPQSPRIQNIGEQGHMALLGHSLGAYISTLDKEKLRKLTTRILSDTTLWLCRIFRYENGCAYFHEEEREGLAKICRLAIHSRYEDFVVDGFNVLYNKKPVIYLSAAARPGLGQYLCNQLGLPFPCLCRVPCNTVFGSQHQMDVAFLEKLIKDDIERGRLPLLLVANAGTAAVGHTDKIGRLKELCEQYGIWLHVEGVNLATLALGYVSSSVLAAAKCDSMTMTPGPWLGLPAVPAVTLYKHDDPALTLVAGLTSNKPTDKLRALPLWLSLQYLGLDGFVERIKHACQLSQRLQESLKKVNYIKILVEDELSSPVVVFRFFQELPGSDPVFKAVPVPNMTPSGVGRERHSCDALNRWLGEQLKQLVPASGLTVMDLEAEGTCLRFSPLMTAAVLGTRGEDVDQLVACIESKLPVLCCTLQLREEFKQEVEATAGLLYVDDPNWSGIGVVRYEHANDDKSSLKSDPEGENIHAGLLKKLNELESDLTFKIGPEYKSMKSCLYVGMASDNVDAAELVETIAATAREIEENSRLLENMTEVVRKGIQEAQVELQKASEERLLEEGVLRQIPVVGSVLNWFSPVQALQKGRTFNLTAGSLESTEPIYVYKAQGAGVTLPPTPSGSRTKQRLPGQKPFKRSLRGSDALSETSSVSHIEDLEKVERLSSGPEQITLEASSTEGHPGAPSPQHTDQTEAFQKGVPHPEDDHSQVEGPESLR

Target	log2 fold change [1]	log2 fold change [2]	log2 fold change [3]	log2 fold change [4]	log2 fold change [5]	log2 fold change [6]	log2 fold change [7]	log2 fold change [8]	log2 fold change [9]	log2 fold change [10]
PPOX (UniProt P50336)	-0.044	0.532 (active)	0	-0.015	-0.04	0.025	0.014	0	-0.041	-0.016
PPP2R5B (UniProt Q15173)	-0.026	0.038	0.056	-0.106	0.123	0	0.052	-0.051	-0.042	0.016
PDPK1 (UniProt O15530)	-0.066	-0.007	-0.081	-0.047	-0.055	0.005	0.298	0.552 (active)	0.019	0.018
PDXDC1 (UniProt Q6P996)	-0.012	0.008	-0.095	0.034	0.013	-0.005	0.024	-0.011	-0.024	-0.006
PELO (UniProt Q9BRX2)	0	-0.047	-0.058	-0.014	-0.002	0	-0.038	-0.021	-0.049	0
PLXNB2 (UniProt O15031)	-0.014	-0.027	-0.013	-0.04	-0.037	0.005	-0.018	-0.017	0.049	0.004
PHKA1 (UniProt P46020)	-0.011	0.003	-0.015	0.063	0.078	-0.027	0.205	0.05	0.026	0.01
PRAME (UniProt P78395)	0.02	-0.056	-0.001	-0.027	-0.037	0.013	-0.043	-0.004	0.007	-0.008
PPP2CA (UniProt P67775)	-0.088	0.134	-0.057	-0.045	-0.007	0.064	0.016	0.106	-0.027	-0.041
PHKG2 (UniProt P15735)	-0.106	0.062	0.04	0.075	0.104	0.022	0.231	0.045	-0.011	0.036
PPME1 isoform 4 (UniProt Q9Y570)	-0.002	-0.006	0.023	-0.005	-0.035	0.017	0.065	0.013	0.01	-0.006
PRMT7 (UniProt Q9NVM4)	-0.042	0.004	0.024	0.038	0.008	-0.023	-0.083	-0.033	-0.031	-0.008
PRKAR2A (UniProt P13861)	0.001	0.032	0.02	-0.02	-0.009	0	-0.029	-0.252 (active)	-0.212	-0.06
PMPCA (UniProt Q10713)	-0.034	-0.012	0.073	0.008	-0.006	0.043	-0.014	-0.026	-0.012	0.007
PFKFB4 (UniProt Q16877)	0.02	0.044	0.041	-0.024	-0.031	0.096	-0.083	-0.003	0.067	-0.023
